Screen size: about 190,000 compounds; about 810 (0.43%) were called active. Rule as the data show it: active = inhibition above about 50%; inactive = the rest. The sample as a whole holds a higher share of actives than the screen did.
target: Mannose-6-phosphate isomerase (Homo sapiens) (UniProt P34949); test: inhibitors of human PMI, primary screen, biochemical, fluorescence intensity, coupled assay (AID 1209); details: purified PMI enzyme, at 20 µM, hits give high values;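 also: plate controls were DMSO vehicle for no effect and wells lacking substrate for full effect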
Sequence (P34949 whole entry, looked up): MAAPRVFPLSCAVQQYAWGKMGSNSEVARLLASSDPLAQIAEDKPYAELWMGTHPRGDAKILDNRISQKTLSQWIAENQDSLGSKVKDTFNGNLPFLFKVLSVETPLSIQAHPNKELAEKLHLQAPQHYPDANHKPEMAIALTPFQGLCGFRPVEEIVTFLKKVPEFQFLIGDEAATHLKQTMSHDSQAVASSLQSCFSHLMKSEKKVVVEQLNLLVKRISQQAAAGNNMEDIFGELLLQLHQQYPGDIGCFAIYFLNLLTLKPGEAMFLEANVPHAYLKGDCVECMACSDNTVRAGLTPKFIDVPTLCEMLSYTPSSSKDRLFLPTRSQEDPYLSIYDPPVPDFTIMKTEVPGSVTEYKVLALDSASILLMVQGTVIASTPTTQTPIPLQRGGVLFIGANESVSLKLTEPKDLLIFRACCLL

inhibition, active:
O=C(CSc1ccc2ccccc2c1)NCCc1ccc(O)c(O)c1 52.6%
c1ccc(OCc2nnc3sc(-c4cccs4)nn23)cc1 65.5%
O=[N+]([O-])c1ccccc1NC(=S)N/N=C/c1ccc(O)c(O)c1 54.1%
Cn1c(N)c(C(=O)Nc2ccc3ccccc3c2)sc1=S 64.8%
Cc1nc(NC(=O)c2ccccc2)sc1-c1csc(Nc2ccc(Cl)cc2)n1 53.1%
CCCCCc1nc2c(=O)[nH]c3ccccc3c2o1 102%
COc1ccc(OC)c(C2CC(=O)N3CN(c4ccccc4F)CSC3=C2C#N)c1 (stereo not given) 57.3%
Cc1ccc(N=c2ssnc2Cl)cc1 75.1%
CCOC(=O)CC1C(=O)NCCN1C(=O)c1c(F)cccc1F (stereo not given) 50.5%
CCOC(=O)N1CCN(Cc2cc(Cl)c3cccnc3c2O)CC1 54.9%
COc1ccc(OC)c(Nc2nc(=O)c3cccnc3s2)c1 68.3%

inhibition, inactive:
O=S(=O)(Nc1cccnc1)c1ccc(Cl)c(C(F)(F)F)c1 6%
CC1(C)CC(CCC(=O)Nc2ccc(S(N)(=O)=O)cc2)C(=O)O1 (stereo not given) -3.1%
COc1ccc(OC)c(-n2nnnc2SCC(=O)Nc2ccc3c(c2)OCCO3)c1 14.4%
Cc1cccc(C=Nc2ccc3c4c(cccc24)CC3)c1O 44.8%
Cc1ccc(NC(=O)C2CCN(S(=O)(=O)c3c(C)noc3/C=C/c3ccco3)CC2)nc1 9.1%
Nc1ccc2nn(-c3cccc4ccccc34)nc2c1 42.9%
C=CCn1c(C)nc2ccccc2c1=O 10%
Cc1ccc(C(=O)N(C)c2ccc(OCC(=O)N3c4ccc(C)cc4C4CN(C)CCC43)cc2)cc1 (stereo not given) 1.9%
CCOc1ccc(-c2[nH]nc3c2C(c2ccc(O)cc2)C(C#N)=C(N)O3)cc1 (stereo not given) 27.8%
CCOc1ccc(C(=O)Nc2ccc(N3CCCC3)cc2)cc1 -29%
CCC1=C/C(=C/c2sc3ccccc3[n+]2CC)CC(C)(C)C1 -60.6%
COc1ccc2c(C)c(Cc3ccccc3)c(=O)oc2c1OC 0.7%
Cc1ccc(O)c(C=Nc2cc(C)ccc2O)c1 23.1%
COc1ccc(N2CCN(C(=O)c3ccc(F)cc3)CC2)c([N+](=O)[O-])c1 -4.8%
Cc1ccc(S(=O)(=O)N2CCN(C(=O)/C=C/c3ccco3)CC2)cc1 26%
CC1CCCN(C(=S)SCC(=O)O)C1 (stereo not given) 0.8%
CC(=O)c1c(C)nc(-c2ccc(OCC(=O)Nc3ccccc3)cc2)n1O -7.9%
CCOCc1nnc(NC(=O)CSc2ccccc2)s1 6.1%
Oc1ccc(COCc2ccccc2)c2cccnc12 46.1%
CCc1ccc(OCC(=O)NC(C)(C)C)cc1 2.4%
COc1cccc(-n2c(SCC(N)=O)nc3ccccc3c2=O)c1 2.2%
COc1cccc(C(c2sc3ncnn3c2O)N2CCc3ccccc3C2)c1 (stereo not given) 40.6%
Cc1ccc2sc(C)[n+](CCC(C)S(=O)(=O)[O-])c2c1 (stereo not given) 1%
O=C(c1cc2nc(-c3ccco3)cc(C(F)(F)F)n2n1)N1CCCCCC1 -12.3%
O=c1[nH]c2c(c3c1CCCC3)CCCC2 16.2%
O=C(COc1ccccc1-c1ccccc1)N/N=C/c1ccc2ccccc2c1 8.9%
COc1cc2c(C(=O)OCCN(C)C)c(CSc3ccccc3)n(C)c2cc1Br 3.3%
CCOc1ccc(NS(=O)(=O)c2ccc(NC(=S)NC(C)=O)cc2)cc1 4.1%
COc1ccc(CNC(=O)c2cccc3c2C(=O)N(Cc2cccnc2)C3)cc1 4.4%
CC(=O)/C(N=Nc1c(C)n(C)n(-c2ccccc2)c1=O)=C(\C)O -44.4%
COc1ccc([N+](=O)[O-])cc1NC(=O)CCN1CCN(C)CC1 -0.2%
CC1=C(C(=O)Nc2ccccc2)C(c2cccc([N+](=O)[O-])c2)Nc2nc3ccccc3n21 (stereo not given) 6.9%
Cc1ccc(-c2ccc(/C=N/N=C3/NC(=O)C(CC(=O)O)S3)o2)c([N+](=O)[O-])c1 (stereo not given) 30.5%
CC1CCCC2(C1)NC(=S)N(c1ccccc1)N2 (stereo not given) -48.4%
COc1ccc2[nH]cc(CCn3ccc(=O)c(C)c3C)c2c1 0.3%
O=C(CCCOc1ccccc1)N1CCN(c2ccccn2)CC1 0.9%
OC1(c2ccc3ccccc3c2)CCN(Cc2ccccc2)C1 (stereo not given) -11.8%
Cc1cc(NC(=O)CCc2ccc(S(=O)(=O)N3CCOCC3)cc2)n(-c2ccccc2)n1 -7%
COc1ccc(N2C(=S)NC(C)(C)CC2(C)c2ccc(OC(C)=O)cc2OC(C)=O)cc1 (stereo not given) -2.5%
CCOc1cccc(CNc2ccc(O)cc2)c1OCc1ccccc1Cl 28.5%
C[N+]1(CC#CC(O)(c2ccccc2)c2ccccc2)CCCC1 21.6%
O=C(CCCn1cnc([N+](=O)[O-])n1)Nc1ccc(Cl)cc1Cl 8.7%
Cc1sc2nc(CSc3ccccc3)nc(N3CCC(C(N)=O)CC3)c2c1C 13.3%
CO[C@H]1C=CO[C@@]2(C)Oc3c(C)c(O)c4c(O)c(c(C=NN5CCN(C)CC5)c(O)c4c3C2=O)NC(=O)C(C)=CC=C[C@H](C)[C@H](O)[C@@H](C)[C@@H](O)[C@@H](C)[C@H](OC(C)=O)[C@@H]1C 7%
Cc1cc(Cl)ccc1N=C1N=C(N)c2ccccc21 9.1%
CNCCCNC(=O)c1ccc(/C=N/O)nc1 -9.8%
COc1cc(/C=N/Nc2ccccn2)ccc1OCC(C)C -6.3%
O=C1NC(=Nc2ccccc2)c2ccc([N+](=O)[O-])cc21 28.5%
Cc1ccc(Nc2c(F)c(F)c(F)c(F)c2C(=O)O)cc1 -24%
COc1ccccc1N1CCN(C(=O)c2ccc(CSc3ccccc3)cc2)CC1 -1.4%
O=C(Cn1nnc(-c2ccccc2)n1)OC1CCOC1=O (stereo not given) -0.6%
CCOC(=O)c1sc(=S)n(-c2ccccc2OC)c1N 21.8%
CCSC1=NC2(CCCCC2)Nc2sc3c(c21)CCCC3 -35%
O=c1[nH]c(-c2cccnc2)nc2ccccc12 7.1%
